# Measurements from PubChem BioAssay (Tox21).
# Inconclusive results are not listed. Calls of active or inactive are those of the source. Calls follow the shape of the dose curve; as a rule, active = well fitted cell-killing curve with a large enough effect in the repeat runs; inconclusive = weak or mixed curves; inactive = flat fitted curve, though single readings scatter.
# Assay: qHTS RealTime-Glo MT Cell Viability Assay in HepG2 cells - 8 hour (AID 1224873); also: nearly all actives have a fitted effect of over 55% in size
# Settings: RealTime-Glo luminescence; series mostly up to 76.8 µM; viability change, negative = cytotoxic: at the top concentration
# Excerpt: National Center for Advancing Translational Sciences [NCATS]
# NIH Chemical Genomics Center [NCGC]
# U.S. Environmental Protection Agency [EPA]
# National Institutes of Environmental Health Sciences [NIEHS]
# National Toxicology Program [NTP]
# U.S. Food and Drug Administration [FDA]
# Measure of cell viability is critical in the cell-base assay. Analysis of cell viability is necessary for the characterization of cell responses to cytotoxic drugs and environmental stress. A RealTime-Glo MT Cell Viability Assay to monitor cell viability in real time of continues cell culture during 40 hours of compound treatment was used to screen Tox21 10K library compounds in HepG2 cells. The RealTime-Glo MT Cell Viability Assay is a nonlytic, homogeneous, bioluminescent method to measure cell viability in real time using a simple, plate-based method. The assay involves adding NanoLuc luciferase and a cell-permeant prosubstrate to cells in culture. Viable cells reduce the proprietary prosubstrate to generate a substrate for NanoLuc luciferase. This substrate diffuses from cells into the surrounding culture medium, where it is rapidly used by the NanoLuc Enzyme to produce a luminescent signal. The signal correlates with the number of viable cells, making the assay well suited for cytotoxicity studies.
# Tox21 Assay Protocol Summary:
# The mixture of HepG2 cell suspension and reagents were dispensed at 600cells/6 ul/well in 1536-well tissue culture treated black solid bottom plates using a Multidrop dispenser. After the assay plates were incubated at a 37 C/5% CO2 incubator for 5 hours, 23 nL of compounds dissolved in DMSO, positive and negative controls was transferred to the assay plate by a pintool work station. The plates were incubated at 37 C for 40 hours. The luminescence intensity were measured at 0h, 8h, 16h, 24h, 32h and 40h time points using ViewLux plate reader during compound treatment.
# % is scaled to controls: 0 for no effect and ±100 for the full control effect.
row,SMILES,"viability change, negative = cytotoxic"
1,CCCOC(=O)CC,6.36% (inactive)
2,C=C(C)C(=O)OCC1CCCO1 (stereo not given),0.629% (inactive)
3,CCOc1c(N2CCOCC2)cnn(C)c1=O,1.24% [at 35.3 µM] (inactive)
4,CC(C)[C@H]1CC[C@@H](C)CC1=O,0.535% (inactive)
5,C[C@@H]1CCC[C@H](C)N1,0.957% [at 35.3 µM] (inactive)
6,CCC(C)(CN(C)C)OC(=O)c1ccccc1 (stereo not given),4.09% [at 35.3 µM] (inactive)
7,CCNS(=O)(=O)c1ccc(C)cc1,-0.489% (inactive)
8,CC1=NN(c2cccc(S(=O)(=O)O)c2)C(=O)C1,0.207% (inactive)
9,Cc1ccc(C(=O)c2ccccc2)cc1,-14.5% (inactive)
10,CCC(C)(CCCC(C)C)OC(C)=O (stereo not given),3.91% (inactive)
11,CCN1C=CN(C)C1C (stereo not given),4.41% (inactive)
12,C1CCC2(CCCCO2)OC1,4.65% (inactive)
13,CCCCCCCCCCCCSC,5.11% (inactive)
14,COc1cc(-c2ccc(=O)[nH]n2)ccc1OC(F)F,0.807% [at 35.3 µM] (inactive)
15,COC(=O)Nc1ccc(Cl)c(Cl)c1,0.637% (inactive)
16,OCCCCCO,-1.37% (inactive)
17,NC(=O)N1c2ccccc2CC(=O)c2ccccc21,2.99% [at 35.3 µM] (inactive)
18,COCCOCC(OC)OC,-0.0532% [at 35.3 µM] (inactive)
19,CC1=CC(=O)[C@H]2C[C@@H]1C2(C)C,-0.702% (inactive)
20,Cc1ncc([C@@H](CCCCCCc2ccc3c(n2)NCCC3)CC(=O)O)cn1,0.271% (inactive)

row,SMILES,"viability change, negative = cytotoxic"
1,CC(=O)O[C@@]12CO[C@@H]1C[C@H](O)[C@@]1(C)C(=O)[C@H](O)C3=C(C)[C@@H](OC(=O)[C@H](O)[C@@H](NC(=O)OC(C)(C)C)c4ccccc4)C[C@@](O)([C@@H](OC(=O)c4ccccc4)[C@H]21)C3(C)C,-8.33% [at 35.3 µM] (inactive)
2,CC[N+](CC)(CC(=O)Nc1c(C)cccc1C)Cc1ccccc1 (tested in a mixture with another compound),4.09% [at 35.3 µM] (inactive)
3,CCCCN1C=CN(C)C1,2.13% [at 15.8 µM] (inactive)
4,CC1=CCC(O)(C(C)C)CC1 (stereo not given),1.55% (inactive)
5,CC(=O)C1CCCCC1=O (stereo not given),-1.1% (inactive)
6,CCN[C@H]1C[C@H](C)S(=O)(=O)c2sc(S(N)(=O)=O)cc21,2.94% [at 35.3 µM] (inactive)
7,CCOc1ccc2nc(S(N)(=O)=O)sc2c1,-8.28% [at 35.3 µM] (inactive)
8,CCCCCCC#CC(=O)OC,-21.9% (inactive)
9,O=Cc1cccc(Br)c1,3.63% (inactive)
10,Clc1cc(Cl)c(Cl)nc1Cl,-5.37% (inactive)
11,CN1CCN(c2cc3c(nn2)Oc2ccccc2N3C)CC1,-9.11% [at 15.8 µM] (inactive)
12,CNCCO,2.67% (inactive)
13,[K+],2.26% (inactive)
14,C=COCC1CCC(COC=C)CC1 (stereo not given),-0.315% (inactive)
15,CC(C)(CCC(=O)O)C(=O)O,1.87% (inactive)
16,CC(C)CCCO,1.89% (inactive)
17,Cc1onc(-c2c(Cl)cccc2Cl)c1C(=O)Cl,5.97% [at 35.3 µM] (inactive)
18,Clc1cc(Cl)cc(Cl)c1,0.0951% (inactive)
19,C[N+]12CCC(CC1)C(OC(=O)C(O)(c1ccccc1)c1ccccc1)C2 (stereo not given),-2.42% [at 35.3 µM] (inactive)
20,CC1(C)[C@@H]2CC[C@@]1(C)[C@H](O)C2,2.52% (inactive)
